Source: PubChem BioAssay (NCATS)
Inconclusive results are not listed. Calls of active or inactive are those of the source. Calls come from the whole dose curve; as a rule, active = well fitted curve in the direction sought with a large enough effect; inconclusive = small, poorly fitted or top-dose-only effect, or another doubt; inactive = no such curve, though single readings can be large; an effect the other way counts as inactive or inconclusive.

Experiments:
[1] = molecular target: Glutathione peroxidase 1 (Homo sapiens) (UniProt P07203); assay: Primary qHTS Assay for Inhibitors of Recombinant Selenoprotein Glutathione Peroxidase 1 (GPX1) (AID 1845191); note: nearly all actives have a fitted effect of over 65% in size; for activity, negative = inhibition: % is set by controls: 0 for no effect and ±100 for the full control effect
Glutathione peroxidase 1 (Homo sapiens), sequence (P07203 whole entry, looked up): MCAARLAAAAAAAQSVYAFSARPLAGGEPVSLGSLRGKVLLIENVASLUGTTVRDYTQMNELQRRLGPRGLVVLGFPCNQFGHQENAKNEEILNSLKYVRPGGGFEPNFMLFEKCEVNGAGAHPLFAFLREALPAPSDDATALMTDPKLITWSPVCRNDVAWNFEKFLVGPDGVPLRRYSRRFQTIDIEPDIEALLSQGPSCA
Method in brief: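 GR-coupled readout: NADPH consumption tracked by fluorescence, ex 340/em 450 nm, at t=0 and after 15 min at RT. Final mix 10 nM GPX1, 1 mM GSH, 0.5 mM CHP, 0.5 mM NADPH, 100 nM GR, 0.01% BSA, following 30 min enzyme–compound preincubation.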

[2] = molecular target: Phospholipid hydroperoxide glutathione peroxidase GPX4 (Homo sapiens) (UniProt P36969); assay: Primary qHTS Assay for Inhibitors of Recombinant Selenoprotein Glutathione Peroxidase 4 (GPX4) (AID 1845192); note: nearly all actives have a fitted effect of over 65% in size; for activity change, negative = inhibition: series mostly up to about 50 µM; % is set by controls: 0 for no effect and ±100 for the full control effect
Phospholipid hydroperoxide glutathione peroxidase GPX4 (Homo sapiens), sequence (P36969 whole entry, looked up): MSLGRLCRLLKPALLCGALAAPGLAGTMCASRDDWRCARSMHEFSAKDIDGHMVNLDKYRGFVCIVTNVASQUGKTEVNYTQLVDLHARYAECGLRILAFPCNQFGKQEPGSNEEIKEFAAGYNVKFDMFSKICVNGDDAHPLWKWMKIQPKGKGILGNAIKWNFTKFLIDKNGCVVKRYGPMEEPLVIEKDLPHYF
Method in brief: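 Steps: GPX4 plus compound, 30 min RT; add GR/GSH/NADPH master mix; start with cumene hydroperoxide; read 340/450 nm fluorescence at 0 and 15 min. Finals were 200 nM GPX4, 1 mM GSH, 0.5 mM CHP, 0.5 mM NADPH, 100 nM GR.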

[3] = molecular target: Luciferin 4-monooxygenase (Photinus pyralis) (UniProt P08659); assay: Primary firefly luciferase (FLuc) qHTS assay for identification of artifact compounds. (AID 1845220); note: nearly all actives have a fitted effect of over 60% in size;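 for activity change, negative = inhibition: series mostly up to about 54 µM; plate controls were DMSO vehicle for no effect and no enzyme for full effect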
Method in brief: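 Titrated compounds were incubated 15 min at RT, protected from light, with luciferin and ATP at 10 uM; reaction started with 10 nM FLuc, luminescence imaged at 5 min, and concentration-response fitted by Hill equation.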

[4] = Primary fluorescence-based thiol-reactive (MSTI) qHTS assay for identification of artifact compounds. (AID 1845221); note: nearly all actives have a fitted effect of over 65% in size; note: potency is the fitted concentration of half-maximal effect;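 for activity change, negative = thiol reactive: series mostly up to about 54 µM; thiol-reactive compounds lower the probe fluorescence signal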
Method in brief: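 Thiol-reactive compounds detected by quenching of 4 uM MSTI fluorescence (525/598 nm) after 1 h room-temperature dark incubation in PBS pH 7.4, 2% DMSO. qHTS titration; percent inhibition Hill-fitted against Acetyl-MSTI/MSTI controls.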

[5] = system: Nanoluciferase (engineered Oplophorus gracilirostris luciferase); assay: Primary Nanoluciferase (NLuc) qHTS assay for identification of artifact compounds. (AID 1845222);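 note: NLuc secreted into diluted conditioned medium of S16 cells; series mostly up to about 54 µM; 0% = DMSO and -100% = no enzyme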
Method in brief: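 qHTS format, against NLuc in S16 cell-conditioned medium. Nano-Glo substrate 1:100 was added after 15 min at room temperature. Luminescence was taken after a further 5 min.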

[6] = Primary redox qHTS assay for identification of artifact compounds. (AID 1845223);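 note: 0% = DMSO and 100% = reference compound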
Method in brief: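 Redox-cycling detection via DTT (250 uM final) oxidation coupled to Amplex Red (25 uM)/HRP (250 mU/mL) in HBSS. 15 min preincubation plus 30 min after DTT, room temperature. Ex/Em 525/598 nm; 4-parameter Hill fit against DMSO and 10 uM DA3003.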

C=C1CCC[C@]2(C)CC[C@@](O)(C(=C)C(=O)O)C[C@@H]12
inactive: Potency [1] | Potency [2] | Potency [3] | Potency [4] | Potency [5] | Potency [6]

CC1(C)Oc2ncnc(N)c2N=C1c1ccc(C2CCC(CC(=O)O)CC2)cc1 (centres undefined)
inactive: Potency [1] | Potency [2] | Potency [3] | Potency [4] | Potency [5] | Potency [6]

C=C1CC/C=C(/CO)C(=O)C[C@@H]2[C@@H]1C[C@@]2(C)COC(C)=O
active: Potency [4] 11.9 µM
inactive: Potency [1] | Potency [2] | Potency [3] | Potency [5] | Potency [6]

O=C(Nc1ccn(Cc2c(F)cccc2C(F)(F)F)n1)c1c(F)cccc1F
inactive: Potency [1] | Potency [2] | outcome [3] inactive [at 11.6 µM] | activity change, negative = thiol reactive [4] 27.2% [at 11.5 µM] | activity, negative = inhibition [5] 3.13% [at 11.6 µM] | redox activity (% of DA3003) [6] -0.702% [at 11.5 µM]

O=C(C1OC1/C=C/c1ccc2c(c1)OCO2)N1CCCCC1 (centres undefined)
inactive: Potency [1] | Potency [2] | Potency [3] | Potency [4] | Potency [5] | Potency [6]

C=CCC1=C[C@]2(OC)[C@H](C)[C@@H](c3ccc(OC)c(OC)c3)O[C@]2(OC)CC1=O
inactive: Potency [1] | Potency [2] | Potency [3] | Potency [4] | Potency [5] | Potency [6]

CC1CC2OCC3(O)CCC(O)C(C14CC(c1ccoc1)OC4=O)C23CO (centres undefined)
active: Potency [4] 3.29 µM
inactive: Potency [1] | Potency [2] | Potency [3] | Potency [5] | Potency [6]

NC(=O)[C@H](Cc1ccccc1)NC(=O)[C@H](CCCN=C(N)N)NC(=O)C12CC3CC(CC(C3)C1)C2
inactive: Potency [1] | Potency [2] | activity change, negative = inhibition [3] 0.126% [at 11.6 µM] | activity change, negative = thiol reactive [4] 37.2% [at 11.5 µM] | activity, negative = inhibition [5] 3.23% [at 11.6 µM] | redox activity (% of DA3003) [6] -2.26% [at 11.5 µM]

CCNC(=O)C1CC(F)(c2ccc(CN3CCCC3)c(F)c2)C1 (centres undefined)
inactive: Potency [1] | Potency [2] | Potency [3] | Potency [4] | Potency [5] | Potency [6]

C=C1CCC2[C@](C)(CCC[C@]2(C)C(=O)O)[C@H]1CC/C(C)=C/C(=O)OC (some centres undefined)
inactive: Potency [1] | Potency [2] | Potency [3] | Potency [4] | Potency [5] | Potency [6]

CC1(C)CC[C@]2(C(=O)O)[C@H](O)C[C@]3(C)C(=CCC4[C@@]5(C)CC[C@H](O[C@@H]6OC[C@@H](O)[C@H](O)[C@H]6O)[C@@](C)(C(=O)O)C5CC[C@]43C)[C@@H]2C1 (some centres undefined)
inactive: Potency [1] | Potency [2] | Potency [3] | Potency [4] | Potency [5] | Potency [6]

COc1cc([C@H]2OC[C@](O)(Cc3ccc(O[C@@H]4O[C@H](CO)[C@@H](O)[C@H](O)[C@H]4O)c(OC)c3)[C@@H]2CO)ccc1O
inactive: Potency [1] | Potency [2] | Potency [3] | Potency [4] | Potency [5] | Potency [6]

C=C(C)C1CCC2(C(=O)OC3OC(COC4OC(CO)C(O)C(O)C4O)C(OC4OC(C)C(O)C(O)C4O)C(O)C3O)CCC3(C(=O)O)C(CCC4C5(C)CCC(=O)C(C)(C)C5CCC43C)C12 (centres undefined)
inactive: Potency [1] | Potency [2] | outcome [3] inactive [at 11.6 µM] | activity change, negative = thiol reactive [4] 183% [at 11.5 µM] | activity, negative = inhibition [5] 3.95% [at 11.6 µM] | redox activity (% of DA3003) [6] 7.53% [at 11.5 µM]

CC(CC(C)O[C@@H]1O[C@H](CO)[C@@H](O)[C@H](O)[C@H]1O)OC(=O)/C=C/c1ccc(O)cc1 (some centres undefined)
inactive: Potency [1] | Potency [2] | Potency [3] | Potency [5] | Potency [6]
active: Potency [4] 4.62 µM

C=C(C(=O)O)[C@@H]1CC[C@@]2(C)CC[C@@H](O)C(=C)C2C1 (some centres undefined)
active: Potency [4] 23.8 µM
inactive: Potency [1] | Potency [2] | Potency [3] | Potency [5] | Potency [6]

COC(=O)C1=COC(OC2OC(CO)C(O)C(O)C2O)C2C(COC(=O)/C=C/c3ccc(O)cc3)C(O)C(O)C12 (centres undefined)
inactive: Potency [1] | Potency [2] | Potency [3] | Potency [5] | Potency [6]
active: Potency [4] 5.82 µM

Cc1cc(Cn2cnc3c2CC(C(=O)O)N(C(=O)C(c2ccccc2)c2ccccc2)C3)ccc1N(C)C (centres undefined)
inactive: Potency [1] | Potency [2] | Potency [3] | Potency [4] | Potency [5] | Potency [6]

CC/C=C/C=C/C1(C)OC(CC(CO)OC)=CC1=O (centres undefined)
inactive: Potency [1] | Potency [2] | Potency [3] | Potency [4] | Potency [5] | Potency [6]

CC(C)(O)C1CCC2(C)CCCC(C)(O)C2C1 (centres undefined)
inactive: Potency [1] | Potency [2] | Potency [3] | Potency [4] | Potency [5] | Potency [6]

C=C1CC[C@@]2(OC1)O[C@H]1CC3C4CC=C5C[C@@H](O[C@@H]6O[C@@H](C)[C@H](O)[C@@H](O)[C@H]6O)C[C@@H](O[C@@H]6O[C@H](C)[C@H](O)[C@H](O)[C@H]6O[C@@H]6O[C@@H](C)[C@H](O)[C@@H](O)[C@H]6O)[C@]5(C)C4CC[C@]3(C)[C@H]1[C@@H]2C (some centres undefined)
inactive: Potency [1] | Potency [2] | outcome [3] inactive [at 11.6 µM] | activity change, negative = thiol reactive [4] 170% [at 11.5 µM] | activity, negative = inhibition [5] -0.58% [at 11.6 µM] | redox activity (% of DA3003) [6] 1.1% [at 11.5 µM]

COc1ccc(CCc2nc3cc(-c4c(C)noc4C)ccc3n2C[C@H](C)N2CCOCC2)cc1Cl
inactive: Potency [1] | Potency [2] | Potency [3] | Potency [4] | Potency [5] | Potency [6]

C=C1C(OC(C)=O)C(=O)C2C(C)(C)C(O)CCC2(C)C1CC(OC(C)=O)/C(C)=C/COC(C)=O (centres undefined)
inactive: Potency [1] | Potency [2] | Potency [3] | Potency [4] | Potency [5] | Potency [6]

Cn1cc(Nc2cnccc2C(=O)O)c2cccnc21
inactive: Potency [1] | Potency [2] | Potency [3] | Potency [4] | Potency [5] | Potency [6]

C/C=C(\C)C(=O)OC1C(C)C2(O)C3C=C(C)C(=O)C3CC(CO)=CC2C2C(C)(C)C12OC(C)=O (centres undefined)
inactive: Potency [1] | Potency [2] | Potency [3] | Potency [4] | Potency [5] | Potency [6]

CC(C)[C@](O)(c1ccc2cc(OC(F)F)c(OC(F)F)cc2c1)c1cn[nH]n1
inactive: Potency [1] | Potency [2] | Potency [3] | Potency [4] | Potency [5] | Potency [6]

CC(=O)OC[C@]12[C@H](OC(C)=O)[C@H](OC(=O)c3ccccc3)[C@@H]3[C@@H](OC(C)=O)[C@]1(OC3(C)C)[C@H](C)C[C@H](OC(=O)c1ccccc1)[C@@H]2OC(=O)c1ccccc1
inactive: Potency [1] | Potency [2] | Potency [3] | Potency [4] | Potency [5] | Potency [6]

COc1ccccc1CN[C@H]1CCCN[C@H]1c1ccccc1
inactive: Potency [1] | Potency [2] | Potency [3] | Potency [4] | Potency [5] | Potency [6]

C=C1CCC2[C@](C)(CO)CCC[C@@]2(C)[C@@H]1CCC1=CCOC1=O (some centres undefined)
inactive: Potency [1] | Potency [2] | Potency [3] | Potency [4] | Potency [5] | Potency [6]

CC1OC(O[C@H]2CC[C@@]3(C)C(CC[C@]4(C)C3CC=C3C5CC(C)(C)CC[C@]5(C(=O)OC5OC(CO)C(OC6OCC(OC7OCC(O)C(O)C7O)C(O)C6O)C(O)C5O)CC[C@]34C)C2(C)C)C(O)C(O)C1OC1OC(CO)C(O)C(OC2OC(CO)C(O)C(O)C2O)C1O (some centres undefined)
inactive: Potency [1] | Potency [2] | outcome [3] inactive [at 11.6 µM] | activity change, negative = thiol reactive [4] 250% [at 11.5 µM] | activity, negative = inhibition [5] 0.21% [at 11.6 µM] | redox activity (% of DA3003) [6] 2.88% [at 11.5 µM]

COc1ccc(-n2c(SCC#N)nc3sc4c(c3c2=O)CCCC4)cc1
inactive: Potency [1] | Potency [2] | Potency [3] | Potency [4] | Potency [5] | Potency [6]

CCC(C)C(N)C(=O)NCCN1CCOCC1 (centres undefined)
inactive: Potency [1] | Potency [2] | Potency [3] | Potency [4] | Potency [5] | Potency [6]

CC(CCO)CCC1C2(C)CCCC(C)(C)C2CC[C@@]1(C)O (some centres undefined)
inactive: Potency [1] | Potency [2] | Potency [3] | Potency [4] | Potency [5] | Potency [6]

CC(=O)OC12CC(C)C(O)C1/C=C(/COC1OC(CO)C(O)C(O)C1O)CCC1C(/C=C(\C)C2=O)C1(C)C (centres undefined)
inactive: Potency [1] | Potency [2] | Potency [3] | Potency [4] | Potency [5] | Potency [6]

N#Cc1ccc(C2CCCc3cncn32)cc1 (centres undefined)
inactive: Potency [1] | Potency [2] | Potency [3] | Potency [4] | Potency [5] | Potency [6]

C=C1CCc2occ(C)c2[C@H]2[C@H]1[C@@]13O[C@@]1(C[C@@H](C)[C@H]3OC(C)=O)[C@H]1O[C@@]21C
inactive: Potency [1] | Potency [2] | Potency [3] | Potency [4] | Potency [5] | Potency [6]

CCCN(CCN1CCN(c2ccccc2OC)CC1)C1CCc2ncsc2C1 (centres undefined)
inactive: Potency [1] | Potency [2] | Potency [3] | Potency [4] | Potency [5] | Potency [6]

COC(=O)C(CC1(OC(=O)C(C)C)c2ccccc2N2C(=O)C(C)(C)N(O)C21)n1cnc2ccccc2c1=O (centres undefined)
inactive: Potency [1] | Potency [2] | Potency [3] | Potency [4] | Potency [5] | Potency [6]

CCC(CC)CC1(C(=O)Nc2ccccc2SC(=O)C(C)C)CCCCC1
inactive: Potency [1] | Potency [2] | Potency [3] | Potency [4] | Potency [5] | Potency [6]

C/C=C/C=C/C(=O)OC1CC/C=C/C(O)C(O)C(CCC)OC1=O (centres undefined)
inactive: Potency [1] | Potency [2] | Potency [3] | Potency [4] | Potency [5] | Potency [6]
